Bioassay records from PubChem BioAssay.
In the library only some 0.4% were active in any assay of this set; here they are far more common.
aGlu spleen mod: inhibits or activates alpha-glucosidase in human spleen homogenate. 0.006% of 240,000 active. human spleen homogenate, 4-MU-alpha-glucoside fluorescence. P10253. Potency, µM (titrated, usually from 79.9 µM), hits mostly inhibitors
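Enzyme source: human spleen homogenate, 1 ug/well. Buffer 50 mM citric acid/K phosphate pH 5.0, 0.01% Tween-20. 4-MU-alpha-glucoside 1 mM; 37 C x 40 min; NaOH/glycine stop; fluorescence.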
GLA inh pH 4.5: alpha-galactosidase A (human) inhibition, pH 4.5 | activity change, negative = inhibition, % at 105 µM | 230,000 tested, under 10 active | AID 1467 | purified enzyme, 4-MU-alpha-Gal fluorescence, pH 4.5
GAA glycogen mod: alters human alpha-glucosidase cleavage of glycogen; P10253; recombinant GAA, glycogen substrate, Amplex Red glucose oxidase fluorescence; Potency, µM (titrated, usually from 76.4 µM), hits mostly inhibitors; 0.38% of 300,000 active; AID 2100;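 note: the screen sought inhibitors and activators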
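Recombinant human alpha-glucosidase (4 nM final) hydrolysed bovine liver glycogen (30 ug) for 40 min at 37 C in pH 5.0 citrate/phosphate with 0.01% Tween-20. Released glucose detected by glucose oxidase/Amplex Red, Ex 573/Em 610 nm. Compounds up to 77 uM; AC50 from Hill fits.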
GAA inh: alpha-glucosidase (human) inhibition; 0.005% of 200,000 active; Potency, µM (doses to about 76.9 µM), usual class: inhibitors; AID 1466; P10253; purified human GAA, 4-MU-alpha-glucoside fluorescence
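Enzyme (4 nM final) mixed with compound (up to 77 uM), then 4-MU-alpha-D-pyranoside (400 uM final) added; 20 min at room temperature, pH 5.0. Reaction stopped at pH 10, fluorescence read, AC50 derived by Hill fit.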
aGal spleen mod: alpha-galactosidase A (human) modulation; P06280; human spleen homogenate, 4MU-alpha-Gal fluorescence, 40 min; Potency, µM (highest dose often 80 µM), actives largely listed as inhibitors; 0.008% of 240,000 active
Target sequence (P06280 32-429 limits assumed): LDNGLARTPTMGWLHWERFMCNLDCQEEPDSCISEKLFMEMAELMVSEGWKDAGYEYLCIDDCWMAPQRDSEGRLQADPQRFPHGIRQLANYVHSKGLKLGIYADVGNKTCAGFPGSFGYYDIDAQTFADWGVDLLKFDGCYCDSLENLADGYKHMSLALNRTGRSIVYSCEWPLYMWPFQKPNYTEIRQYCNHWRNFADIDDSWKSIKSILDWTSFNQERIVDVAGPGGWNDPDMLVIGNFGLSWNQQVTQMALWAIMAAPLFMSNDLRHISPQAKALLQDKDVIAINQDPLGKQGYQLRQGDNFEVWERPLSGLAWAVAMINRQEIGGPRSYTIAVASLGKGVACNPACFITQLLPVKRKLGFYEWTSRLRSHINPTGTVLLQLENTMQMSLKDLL
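Spleen homogenate 1 ug + cpd (titration) + 4-MU-alpha-D-galactopyranoside 1 mM; 37C 40 min; 50 mM citrate/phosphate pH 5.0, 0.01% Tween-20; stop pH 10; fluorescence 365/440; AC50 via Hill.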
Numbers stand for hits; - = inactive; ? = inconclusive; . = no result shown; [ ] = remark or other dose. Calls come from the whole dose curve; as a rule, active = well fitted curve in the direction sought with a large enough effect; inconclusive = small, poorly fitted or top-dose-only effect, or another doubt; inactive = no such curve, though single readings can be large; an effect the other way counts as inactive or inconclusive.

SMILES	aGlu spleen mod	GLA inh pH 4.5	GAA glycogen mod	GAA inh	aGal spleen mod
COc1ccc(C(=O)NNc2ccccc2)cc1OC	-	-	22µM	-	-
Cc1cc(NC(=O)NC2(C(F)(F)F)Oc3ccc(Cl)cc3O2)no1 (stereo not given)	-	-	7.08µM	-	-
COc1cc(C2NCCC(=O)C2(C)C)cc(OC)c1OC (stereo not given)	-	-	-	-	-
O=C1Cc2cc(S(=O)(=O)N3CCN(c4ccc(O)cc4)CC3)ccc2N1	.	.	6.7µM	.	.
COc1ccc(CC(=O)NCc2ccccc2)cc1OC	.	.	-	.	.
O=C1Cc2cc(S(=O)(=O)N3CCN(c4ccc([N+](=O)[O-])cc4)CC3)ccc2N1	.	.	8.2µM	.	.
CC1=Nc2cccc3cccc(c23)N1	-	-	14µM	-	-
NNC(=O)c1cc2sccc2s1	-	-	25µM	-	-
COc1ccc(OC)c(NC(=O)NC2(C(F)(F)F)Oc3ccccc3O2)c1	-	-	35.5µM	-	-
O=C(CCSc1ccc(Cl)cc1)N1CCN(c2ccc(O)cc2)CC1	-	-	17.8µM	.	-
COc1cc(C2c3sc(=O)[nH]c3SC3C(=O)N(c4ccc(C)cc4)C(=O)C32)ccc1O (stereo not given)	-	-	11µM	-	-
O=C(N/N=C/C1CCCCC1)c1ccccn1	-	-	?	-	-
O=C1c2c(O)cc(O)cc2O[C@H](c2ccc(O)c(O)c2)[C@@H]1O	-	-	3.16µM	-[15.4 µM]	-
Oc1ccc(Nc2ncnc3ccccc23)cc1	.	.	22.4µM	.	.
O=C(CSc1nnc(-c2ccccc2)o1)Nn1cnnc1	-	-	?	-	-
COC(=O)C1CSc2[nH]c(=O)sc2C1c1ccc(O)c(OC)c1 (stereo not given)	-	-	16µM	-	-
Fc1ccc(CNc2ccc(N3CCN(Cc4ccccc4)CC3)cc2)cc1	.	.	8.9µM	.	.
COc1ccccc1N1C(=O)c2cccc3c(Cl)ccc(c23)C1=O	.	.	-	.	.
CCOC(=O)C1=C(C)NC(SCc2cc(=O)[nH][nH]2)=C(C#N)C1c1cccs1 (stereo not given)	-	-	31.4µM	-	-
Clc1ccc(Nc2c(-c3cccs3)nc3ccc(Cl)cn23)cc1	.	.	-	.	.
Clc1ccc(-c2ccccc2)nn1	-	-	-	.	-
Cc1ccc(NC(=O)Nc2sc(=S)n(C)c2C)cc1	-	-	25.1µM	-	-
Cc1ccc(-c2nc3cnccn3c2Nc2c(C)cccc2C)o1	-	-	3.5µM	-[15.4 µM]	-
CCCn1cnc2cc(NCc3cccc(OC)c3O)ccc21	-	-	17.6µM	-	-
COc1ccc2c(c1OC)C(=O)OC2CC(=O)c1ccc(O)c(O)c1 (stereo not given)	-	-	14µM	-	-
SMILES	aGlu spleen mod	GLA inh pH 4.5	GAA glycogen mod	GAA inh	aGal spleen mod
O=c1c2sccc2nc(SCc2cc(=O)n3cc(Cl)ccc3n2)n1Cc1ccccn1	-	-[21.1 µM]	-	-	-
Cc1ccccc1N(C(=O)c1ccccn1)C(C(=O)NCc1ccccc1)c1ccncc1 (stereo not given)	.	.	-	.	.
CN(C)c1ccc(NC(=O)CC2NCCNC2=O)cc1 (stereo not given)	-	-	-	-	-
COc1ccc(C(=O)NNC(=S)NC(=O)C(C)(C)C)cc1	-	-	7.94µM	-	-
Cc1ccc(-n2ncc3c(SCc4ccccc4)ncnc32)cc1	-	-	-	-	-
COc1cccc(CNc2ncc(Br)cc2Br)c1O	-	-	24.9µM	-	-
Cc1cc(C)c(S(=O)(=O)Nc2ccc(O)cc2)c(C)c1	-	-	40µM	-	-
O=C(CCOc1ccccc1)N1CCN(c2ccc(O)cc2)CC1	-	-	6.31µM	.	-
CC(=O)Nc1ccc(S(=O)(=O)N/N=C/c2ccc(C)o2)cc1	.	.	-	.	.
COc1cc(CNc2ccc3c(c2)CCC3)cc(OC)c1O	-	-	25.1µM	-	-
CC(C)Oc1ccc(CNC(=O)c2ccc(NC(=O)N3CC(C)Sc4ccccc43)cc2)cc1 (stereo not given)	.	.	-	.	.
CC(=O)Nc1ccc(Nc2nc3c(S(=O)(=O)c4cccc(Cl)c4)nnn3c3ccsc23)cc1	.	.	-	.	.
O=C(COC(=O)C1CCN(S(=O)(=O)c2cc([N+](=O)[O-])ccc2Cl)CC1)Nc1ncc(Cl)cc1Cl	-	-	-	-	-
CCOC(=O)C1(Cc2ccccc2C(F)(F)F)CCN(C(C)CCn2cccn2)CC1 (stereo not given)	-	-	4.47µM	?	-
Cc1ccc2oc(C(=O)Nc3ccc(S(=O)(=O)N4CCCCC4C)cc3)cc(=O)c2c1 (stereo not given)	.	.	7.08µM	.	.
Cc1cc(=O)[nH]c2ccc(S(=O)(=O)Nc3ccc(O)cc3)cc12	.	.	7.1µM	.	.
C=CCNC(=S)NNc1nc(Nc2ccccc2)nc(N2CCCCC2)n1	-	-	15.7µM	-	-
Cc1nonc1C(=O)N/N=C/c1ccc(O)c(O)c1	-	-	7.94µM	-	-
CCOc1ccc(N2C(=O)CC(N3CCc4ccccc43)C2=O)cc1 (stereo not given)	-	-	14.1µM	-	-
C/C(=N\Nc1nc2ccccc2[nH]1)c1cc2ccccc2o1	-	-	11µM	-	-
CC(=O)NC(=O)Nc1sc(=S)n(C)c1C	-	-	?	-	-
CCCSc1ncc(Cl)c(C(=O)Nc2ccc(S(=O)(=O)N3CCCC(C)C3)cc2)n1 (stereo not given)	.	.	-	.	.
O=C(O)c1ccc(O)cc1	-	.	.	.	-
Cn1c(-c2ccc3c(c2)OCO3)cnc1NCc1cccc(Cl)c1	-	-	17.6µM	-	-
O=c1c2c3c(sc2nc2sc(CN4CCCCC4)cn12)CCCC3	-	-	-	-	-
SMILES	aGlu spleen mod	GLA inh pH 4.5	GAA glycogen mod	GAA inh	aGal spleen mod
CCC(=O)Nc1sc2c(c1C#N)CCC2	-	-	-	-	-
CCn1c2ccccc2c2cc(CN3CCN(Cc4ccccc4C)CC3)ccc21	.	.	-	.	.
C/C(=N\Nc1nc2ccccc2[nH]1)c1ccc2c(c1)OCCO2	-	-	50µM	-	-
Cc1cccc(C(=O)Nc2cccc(C(=O)N3CCOCC3)c2)c1	-	-	-	-	-
CCCCc1c(O)n(-c2ccccc2)[nH]c1=O	-	-	.	.	-
COc1ccc(C(=O)c2cc(C(C)=O)c(Nc3ccccc3)s2)cc1	-	-	-	-	-
Cc1ccc(S(=O)(=O)/N=C(\CCl)N2CCOCC2)cc1	-	-	-	-	-
COc1ccc(C2c3sc(=O)[nH]c3SCC2C(N)=O)cc1 (stereo not given)	-	-	?	.	-
CCOc1c(Br)cc(CNc2ccc(N3CCOCC3)cc2)cc1OC	-	-	35.5µM	.	-
